# Test results from paper PMC7862700, “An all-to-all approach to the identification of sequence-specific readers for epigenetic DNA modifications on cytosine”.
# Key:
# Assay in all cases: DAPPL (digital affinity profiling via proximity ligation, sequencing); 10 mM Tris-HCl pH 7.5, 50 mM NaCl, 1 mM DTT, 4% glycerol, room temperature, 30 min; GST-TFs on glutathione beads, 16-mer random dsDNA library, 0.1% formaldehyde crosslink after washing; high values mean tight binding
# [1] = target: T1, FEV (Homo sapiens, UniProt Q99581 1-238); conditions: protein: recombinant; tags: N-terminal GST; dsDNA, one strand shown
# T1 sequence: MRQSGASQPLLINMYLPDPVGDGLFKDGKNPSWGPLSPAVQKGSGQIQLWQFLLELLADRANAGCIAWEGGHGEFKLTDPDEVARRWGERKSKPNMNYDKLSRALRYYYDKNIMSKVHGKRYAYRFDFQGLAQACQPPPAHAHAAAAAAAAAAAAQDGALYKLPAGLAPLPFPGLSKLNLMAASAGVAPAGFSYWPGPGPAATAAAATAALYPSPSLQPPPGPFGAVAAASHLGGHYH
# Outline: (§1)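 Yeast served to express human transcription factors as GST fusions, which were then captured on glutathione beads and labelled with DNA barcodes. Pooled with a tag-only sample, they were incubated with 200 nmole of a 16-mer random double-stranded DNA library for 30 min at room temperature in Tris/NaCl/DTT/glycerol buffer, washed, crosslinked with 0.1% formaldehyde, ligated by proximity, amplified by PCR and sequenced. Dividing each hexamer's read frequency for a factor by its frequency for the tag-only sample gives the binding signal.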
# [2] = target: ETV5 (Homo sapiens, UniProt P41161 1-510); conditions: protein: recombinant; tags: N-terminal GST; dsDNA, one strand shown
# Outline: as §1
# [3] = target: HSF1 (Homo sapiens, UniProt Q00613 1-529); conditions: protein: recombinant; tags: N-terminal GST; chain copies: 3; dsDNA, one strand shown
# Outline: as §1
# [4] = target: T2, SPIC (Homo sapiens, UniProt Q8N5J4 1-248); conditions: protein: recombinant; tags: N-terminal GST; dsDNA, one strand shown
# T2 sequence: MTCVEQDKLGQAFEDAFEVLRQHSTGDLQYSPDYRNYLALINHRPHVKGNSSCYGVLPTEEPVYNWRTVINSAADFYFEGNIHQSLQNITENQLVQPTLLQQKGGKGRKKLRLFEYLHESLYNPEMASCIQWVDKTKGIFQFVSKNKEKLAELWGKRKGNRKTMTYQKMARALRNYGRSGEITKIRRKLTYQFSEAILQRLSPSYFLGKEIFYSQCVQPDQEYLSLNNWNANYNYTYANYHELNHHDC
# Outline: as §1
# [5] = target: ELF4 (Homo sapiens, UniProt Q99607 1-663); conditions: protein: recombinant; tags: N-terminal GST; dsDNA, one strand shown
# Outline: as §1
# [6] = target: T3, ELK4 (Homo sapiens, UniProt P28324-2 1-405); conditions: protein: recombinant; tags: N-terminal GST; dsDNA, one strand shown
# T3 sequence: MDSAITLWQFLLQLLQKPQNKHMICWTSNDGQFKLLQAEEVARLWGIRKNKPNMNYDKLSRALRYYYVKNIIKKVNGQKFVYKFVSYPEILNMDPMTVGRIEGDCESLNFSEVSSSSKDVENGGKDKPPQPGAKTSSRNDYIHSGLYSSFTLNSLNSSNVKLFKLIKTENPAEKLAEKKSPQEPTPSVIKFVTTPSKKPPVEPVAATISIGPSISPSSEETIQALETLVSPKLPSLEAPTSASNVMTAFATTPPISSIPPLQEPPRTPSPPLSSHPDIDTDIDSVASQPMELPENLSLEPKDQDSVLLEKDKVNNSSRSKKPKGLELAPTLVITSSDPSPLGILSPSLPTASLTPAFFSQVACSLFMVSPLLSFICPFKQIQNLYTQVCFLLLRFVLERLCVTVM
# Outline: as §1
# [7] = target: T4, ETV2 (Homo sapiens, UniProt O00321 1-342); conditions: protein: recombinant; tags: N-terminal GST; dsDNA, one strand shown
# T4 sequence: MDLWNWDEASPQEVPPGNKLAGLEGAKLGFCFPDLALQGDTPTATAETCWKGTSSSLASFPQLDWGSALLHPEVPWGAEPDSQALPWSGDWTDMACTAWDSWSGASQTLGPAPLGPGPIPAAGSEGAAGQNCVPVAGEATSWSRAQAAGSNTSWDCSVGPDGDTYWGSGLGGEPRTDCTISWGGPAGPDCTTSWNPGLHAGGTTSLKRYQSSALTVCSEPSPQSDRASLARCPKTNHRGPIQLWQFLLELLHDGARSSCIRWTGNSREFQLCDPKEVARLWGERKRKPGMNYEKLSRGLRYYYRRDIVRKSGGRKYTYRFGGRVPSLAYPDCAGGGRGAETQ
# Outline: as §1
# [8] = target: T5, ELF3 (Homo sapiens, UniProt P78545 1-371); conditions: protein: recombinant; tags: N-terminal GST; dsDNA, one strand shown
# T5 sequence: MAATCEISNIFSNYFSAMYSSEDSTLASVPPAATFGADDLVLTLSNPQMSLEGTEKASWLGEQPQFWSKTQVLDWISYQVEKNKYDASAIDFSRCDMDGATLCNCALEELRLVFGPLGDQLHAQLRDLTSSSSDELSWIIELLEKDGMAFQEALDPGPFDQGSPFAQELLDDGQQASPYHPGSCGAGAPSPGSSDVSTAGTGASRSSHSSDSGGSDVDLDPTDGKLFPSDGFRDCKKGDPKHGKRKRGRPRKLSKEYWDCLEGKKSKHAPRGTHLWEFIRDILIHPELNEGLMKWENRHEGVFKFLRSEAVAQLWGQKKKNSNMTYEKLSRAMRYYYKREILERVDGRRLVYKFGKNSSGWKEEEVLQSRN
# Outline: as §1
# [9] = target: CRX (Homo sapiens, UniProt O43186 1-299); conditions: protein: recombinant; tags: N-terminal GST; dsDNA, one strand shown
# Outline: as §1
# [10] = target: ETV1 (Homo sapiens, UniProt P50549 1-477); conditions: protein: recombinant; tags: N-terminal GST; dsDNA, one strand shown
# Outline: as §1
# [11] = target: T6, ERF (Homo sapiens, UniProt P50548 1-548); conditions: protein: recombinant; tags: N-terminal GST; dsDNA, one strand shown
# T6 sequence: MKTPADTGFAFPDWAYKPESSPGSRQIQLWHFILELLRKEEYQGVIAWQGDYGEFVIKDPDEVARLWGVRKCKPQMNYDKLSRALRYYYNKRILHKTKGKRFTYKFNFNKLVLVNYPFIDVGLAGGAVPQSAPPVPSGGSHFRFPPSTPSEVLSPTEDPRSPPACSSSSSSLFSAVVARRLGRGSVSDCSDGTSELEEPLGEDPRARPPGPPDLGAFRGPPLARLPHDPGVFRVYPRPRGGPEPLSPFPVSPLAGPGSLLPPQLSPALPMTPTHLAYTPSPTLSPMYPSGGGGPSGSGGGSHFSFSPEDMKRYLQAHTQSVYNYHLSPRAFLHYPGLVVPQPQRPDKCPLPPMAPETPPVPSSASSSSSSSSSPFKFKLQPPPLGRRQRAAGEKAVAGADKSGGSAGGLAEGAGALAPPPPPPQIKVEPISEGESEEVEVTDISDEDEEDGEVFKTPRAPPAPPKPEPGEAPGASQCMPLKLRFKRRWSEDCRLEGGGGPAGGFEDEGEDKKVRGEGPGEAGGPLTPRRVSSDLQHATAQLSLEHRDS
# Outline: as §1
# [12] = target: T7, ETV3L (Homo sapiens, UniProt Q6ZN32 1-361); conditions: protein: recombinant; tags: N-terminal GST; dsDNA, one strand shown
# T7 sequence: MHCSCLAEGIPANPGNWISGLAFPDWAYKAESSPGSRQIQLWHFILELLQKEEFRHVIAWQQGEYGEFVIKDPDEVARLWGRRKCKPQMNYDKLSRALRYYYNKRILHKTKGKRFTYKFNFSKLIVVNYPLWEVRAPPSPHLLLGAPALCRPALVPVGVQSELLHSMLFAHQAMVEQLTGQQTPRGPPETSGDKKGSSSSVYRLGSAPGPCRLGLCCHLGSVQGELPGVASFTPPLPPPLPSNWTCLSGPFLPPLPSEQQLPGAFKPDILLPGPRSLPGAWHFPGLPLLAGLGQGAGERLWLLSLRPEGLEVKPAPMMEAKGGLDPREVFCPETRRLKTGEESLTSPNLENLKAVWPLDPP
# Outline: as §1
# [13] = target: T8, ETS2 (Homo sapiens, UniProt P15036 1-469); conditions: protein: recombinant; tags: N-terminal GST; dsDNA, one strand shown
# T8 sequence: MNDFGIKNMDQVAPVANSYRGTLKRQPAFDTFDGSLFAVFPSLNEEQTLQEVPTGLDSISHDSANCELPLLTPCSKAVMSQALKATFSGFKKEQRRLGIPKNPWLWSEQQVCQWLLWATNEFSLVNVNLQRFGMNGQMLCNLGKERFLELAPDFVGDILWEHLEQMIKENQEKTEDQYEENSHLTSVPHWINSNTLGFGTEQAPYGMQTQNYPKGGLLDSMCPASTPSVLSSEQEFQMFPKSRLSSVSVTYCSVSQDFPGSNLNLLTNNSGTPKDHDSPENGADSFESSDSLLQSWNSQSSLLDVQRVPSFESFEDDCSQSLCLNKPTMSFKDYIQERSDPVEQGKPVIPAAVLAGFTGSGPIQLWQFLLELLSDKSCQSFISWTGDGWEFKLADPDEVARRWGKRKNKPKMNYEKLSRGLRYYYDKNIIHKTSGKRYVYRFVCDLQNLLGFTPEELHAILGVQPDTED
# Outline: as §1
# [14] = target: T9, SPDEF (Homo sapiens, UniProt O95238 1-335); conditions: protein: recombinant; tags: N-terminal GST; dsDNA, one strand shown
# T9 sequence: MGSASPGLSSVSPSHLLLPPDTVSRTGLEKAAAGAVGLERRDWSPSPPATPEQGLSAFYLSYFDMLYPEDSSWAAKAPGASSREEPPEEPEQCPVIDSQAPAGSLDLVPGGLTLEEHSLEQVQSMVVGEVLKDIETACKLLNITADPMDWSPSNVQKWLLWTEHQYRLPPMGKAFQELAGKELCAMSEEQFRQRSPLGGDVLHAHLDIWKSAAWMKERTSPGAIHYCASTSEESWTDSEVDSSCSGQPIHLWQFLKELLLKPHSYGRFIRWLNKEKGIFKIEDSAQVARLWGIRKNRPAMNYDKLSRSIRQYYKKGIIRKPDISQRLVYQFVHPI
# Outline: as §1
# [15] = target: T10, ELF5 (Homo sapiens, UniProt Q9UKW6-2 1-255); conditions: protein: recombinant; tags: N-terminal GST; dsDNA, one strand shown
# T10 sequence: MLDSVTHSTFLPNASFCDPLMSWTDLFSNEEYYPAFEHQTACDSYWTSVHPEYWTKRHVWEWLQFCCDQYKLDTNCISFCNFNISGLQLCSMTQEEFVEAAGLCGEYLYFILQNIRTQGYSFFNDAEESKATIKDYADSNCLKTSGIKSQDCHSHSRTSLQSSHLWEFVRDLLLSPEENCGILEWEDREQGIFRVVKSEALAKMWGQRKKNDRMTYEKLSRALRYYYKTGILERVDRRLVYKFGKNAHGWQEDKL
# Outline: as §1
# [16] = target: ETV6 (Homo sapiens, UniProt P41212 1-452); conditions: protein: recombinant; tags: N-terminal GST; dsDNA, one strand shown
# Outline: as §1
# [17] = target: T11, ETV7 (Homo sapiens, UniProt Q9Y603 1-341); conditions: protein: recombinant; tags: N-terminal GST; dsDNA, one strand shown
# T11 sequence: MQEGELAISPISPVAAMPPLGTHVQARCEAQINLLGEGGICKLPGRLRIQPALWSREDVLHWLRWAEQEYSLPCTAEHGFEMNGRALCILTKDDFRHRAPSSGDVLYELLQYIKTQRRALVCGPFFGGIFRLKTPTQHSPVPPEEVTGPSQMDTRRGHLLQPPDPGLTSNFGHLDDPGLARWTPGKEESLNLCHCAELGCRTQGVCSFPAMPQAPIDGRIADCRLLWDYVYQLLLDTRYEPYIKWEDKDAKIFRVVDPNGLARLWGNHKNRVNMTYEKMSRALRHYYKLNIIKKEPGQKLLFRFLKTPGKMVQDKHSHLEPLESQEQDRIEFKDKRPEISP
# Outline: as §1
# [18] = target: T12, ETV3 (Homo sapiens, UniProt P41162-2 1-143); conditions: protein: recombinant; tags: N-terminal GST; dsDNA, one strand shown
# T12 sequence: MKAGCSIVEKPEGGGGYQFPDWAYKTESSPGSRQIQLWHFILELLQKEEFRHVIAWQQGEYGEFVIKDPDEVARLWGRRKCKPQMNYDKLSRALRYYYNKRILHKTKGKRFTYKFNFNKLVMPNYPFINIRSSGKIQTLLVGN
# Outline: as §1
# Sequence of ETV1 (P50549 whole entry): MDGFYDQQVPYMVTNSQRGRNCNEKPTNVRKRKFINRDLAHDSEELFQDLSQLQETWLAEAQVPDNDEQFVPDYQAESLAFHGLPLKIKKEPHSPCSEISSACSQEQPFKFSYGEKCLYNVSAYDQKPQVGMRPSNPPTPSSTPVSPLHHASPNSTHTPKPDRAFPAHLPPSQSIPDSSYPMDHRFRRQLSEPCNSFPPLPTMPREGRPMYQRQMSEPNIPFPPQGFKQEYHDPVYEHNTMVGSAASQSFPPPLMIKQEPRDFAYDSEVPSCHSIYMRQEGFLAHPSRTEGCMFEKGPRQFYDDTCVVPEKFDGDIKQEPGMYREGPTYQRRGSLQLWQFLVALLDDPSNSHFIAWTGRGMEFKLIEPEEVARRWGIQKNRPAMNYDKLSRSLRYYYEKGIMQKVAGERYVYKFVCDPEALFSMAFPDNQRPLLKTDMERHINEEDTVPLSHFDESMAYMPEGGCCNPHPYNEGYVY
# Sequence of HSF1 (Q00613 whole entry): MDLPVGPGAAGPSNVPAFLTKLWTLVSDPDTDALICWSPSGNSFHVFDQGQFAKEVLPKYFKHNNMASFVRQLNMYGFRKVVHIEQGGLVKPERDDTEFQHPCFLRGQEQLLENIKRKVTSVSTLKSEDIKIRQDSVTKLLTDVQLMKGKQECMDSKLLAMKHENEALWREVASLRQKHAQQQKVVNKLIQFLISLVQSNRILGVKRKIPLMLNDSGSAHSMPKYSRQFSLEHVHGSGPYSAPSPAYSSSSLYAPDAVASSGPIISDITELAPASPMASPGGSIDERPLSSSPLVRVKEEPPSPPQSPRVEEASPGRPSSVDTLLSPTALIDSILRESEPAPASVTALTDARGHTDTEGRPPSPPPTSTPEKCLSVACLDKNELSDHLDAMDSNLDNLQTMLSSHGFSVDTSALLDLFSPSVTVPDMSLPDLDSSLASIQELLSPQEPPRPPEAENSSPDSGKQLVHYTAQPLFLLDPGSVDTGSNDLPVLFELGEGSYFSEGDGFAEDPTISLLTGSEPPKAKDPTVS
# Sequence of ETV5 (P41161 whole entry): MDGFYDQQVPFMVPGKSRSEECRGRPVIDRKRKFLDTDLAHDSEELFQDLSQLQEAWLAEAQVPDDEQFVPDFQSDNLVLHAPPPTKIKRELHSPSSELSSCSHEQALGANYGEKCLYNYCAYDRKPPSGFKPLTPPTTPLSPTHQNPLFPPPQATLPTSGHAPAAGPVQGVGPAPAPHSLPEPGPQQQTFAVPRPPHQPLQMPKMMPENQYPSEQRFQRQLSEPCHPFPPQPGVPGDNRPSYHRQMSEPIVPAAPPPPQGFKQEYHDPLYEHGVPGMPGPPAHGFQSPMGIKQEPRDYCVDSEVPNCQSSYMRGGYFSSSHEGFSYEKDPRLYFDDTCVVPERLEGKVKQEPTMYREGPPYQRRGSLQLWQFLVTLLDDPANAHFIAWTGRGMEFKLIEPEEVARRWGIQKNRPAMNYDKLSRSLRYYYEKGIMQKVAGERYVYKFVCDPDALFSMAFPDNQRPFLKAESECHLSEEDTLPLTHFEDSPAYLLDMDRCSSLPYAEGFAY
# Sequence of ELF4 (Q99607 whole entry): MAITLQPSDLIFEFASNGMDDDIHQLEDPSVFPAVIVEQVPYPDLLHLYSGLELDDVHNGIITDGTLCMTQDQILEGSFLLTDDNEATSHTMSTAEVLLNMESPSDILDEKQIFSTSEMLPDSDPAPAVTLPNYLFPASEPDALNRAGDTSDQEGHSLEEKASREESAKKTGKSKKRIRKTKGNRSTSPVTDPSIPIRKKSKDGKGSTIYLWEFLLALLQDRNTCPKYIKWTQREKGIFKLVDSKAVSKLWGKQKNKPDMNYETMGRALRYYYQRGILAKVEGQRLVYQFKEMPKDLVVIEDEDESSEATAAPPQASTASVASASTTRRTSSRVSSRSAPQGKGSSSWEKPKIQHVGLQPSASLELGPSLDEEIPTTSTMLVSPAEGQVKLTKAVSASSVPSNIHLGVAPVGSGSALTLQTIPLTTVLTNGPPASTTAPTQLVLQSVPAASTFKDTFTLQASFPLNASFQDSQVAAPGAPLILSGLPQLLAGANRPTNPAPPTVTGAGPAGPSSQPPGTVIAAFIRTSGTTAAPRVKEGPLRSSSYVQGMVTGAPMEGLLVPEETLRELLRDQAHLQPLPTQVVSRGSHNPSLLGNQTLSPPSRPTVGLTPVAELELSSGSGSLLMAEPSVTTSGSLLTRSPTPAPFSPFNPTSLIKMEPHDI
# Sequence of CRX (O43186 whole entry): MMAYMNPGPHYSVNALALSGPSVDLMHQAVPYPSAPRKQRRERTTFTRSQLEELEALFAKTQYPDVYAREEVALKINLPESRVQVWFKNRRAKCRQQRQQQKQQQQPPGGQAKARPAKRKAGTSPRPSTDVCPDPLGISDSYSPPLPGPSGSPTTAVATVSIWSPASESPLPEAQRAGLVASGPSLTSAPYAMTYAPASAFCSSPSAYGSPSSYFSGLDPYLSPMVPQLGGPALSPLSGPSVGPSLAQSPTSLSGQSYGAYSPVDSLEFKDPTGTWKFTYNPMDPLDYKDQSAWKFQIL
# Sequence of ETV6 (P41212 whole entry): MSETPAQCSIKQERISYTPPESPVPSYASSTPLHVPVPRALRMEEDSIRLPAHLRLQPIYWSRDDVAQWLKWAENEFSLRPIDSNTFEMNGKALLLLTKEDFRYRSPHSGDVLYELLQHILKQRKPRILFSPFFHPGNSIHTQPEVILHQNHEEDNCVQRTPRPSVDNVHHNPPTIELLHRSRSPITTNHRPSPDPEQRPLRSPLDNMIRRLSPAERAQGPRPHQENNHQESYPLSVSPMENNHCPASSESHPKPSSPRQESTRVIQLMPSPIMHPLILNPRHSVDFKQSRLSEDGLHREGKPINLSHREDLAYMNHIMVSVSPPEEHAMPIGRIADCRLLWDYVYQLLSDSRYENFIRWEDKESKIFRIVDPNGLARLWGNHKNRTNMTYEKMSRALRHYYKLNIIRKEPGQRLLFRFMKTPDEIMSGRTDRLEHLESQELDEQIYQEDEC
Sequence,binding signal [1],binding signal [2],binding signal [3],binding signal [4],binding signal [5],binding signal [6],binding signal [7],binding signal [8],binding signal [9],binding signal [10],binding signal [11],binding signal [12],binding signal [13],binding signal [14],binding signal [15],binding signal [16],binding signal [17],binding signal [18]
TAATCG,"1.01 fold enrichment (6-mer frequency, TF over GST control)","1.07 fold enrichment (6-mer frequency, TF over GST control)","1.93 fold enrichment (6-mer frequency, TF over GST control)","1 fold enrichment (6-mer frequency, TF over GST control)","1.07 fold enrichment (6-mer frequency, TF over GST control)","1.1 fold enrichment (6-mer frequency, TF over GST control)","1.04 fold enrichment (6-mer frequency, TF over GST control)","1.07 fold enrichment (6-mer frequency, TF over GST control)","2.89 fold enrichment (6-mer frequency, TF over GST control)","1.01 fold enrichment (6-mer frequency, TF over GST control)","1.06 fold enrichment (6-mer frequency, TF over GST control)","1.09 fold enrichment (6-mer frequency, TF over GST control)","1.08 fold enrichment (6-mer frequency, TF over GST control)","1.05 fold enrichment (6-mer frequency, TF over GST control)","1.05 fold enrichment (6-mer frequency, TF over GST control)","1.05 fold enrichment (6-mer frequency, TF over GST control)",,
GACTTT,"1.14 fold enrichment (6-mer frequency, TF over GST control)","1.22 fold enrichment (6-mer frequency, TF over GST control)","1.4 fold enrichment (6-mer frequency, TF over GST control)","1.21 fold enrichment (6-mer frequency, TF over GST control)","1.22 fold enrichment (6-mer frequency, TF over GST control)","1.17 fold enrichment (6-mer frequency, TF over GST control)","1.1 fold enrichment (6-mer frequency, TF over GST control)","1.1 fold enrichment (6-mer frequency, TF over GST control)","1.37 fold enrichment (6-mer frequency, TF over GST control)","1.24 fold enrichment (6-mer frequency, TF over GST control)","1.09 fold enrichment (6-mer frequency, TF over GST control)","1.13 fold enrichment (6-mer frequency, TF over GST control)","1.17 fold enrichment (6-mer frequency, TF over GST control)",,"1.13 fold enrichment (6-mer frequency, TF over GST control)","1.14 fold enrichment (6-mer frequency, TF over GST control)","1.2 fold enrichment (6-mer frequency, TF over GST control)","1.14 fold enrichment (6-mer frequency, TF over GST control)"
